# Molecular target: DMRTC2
# Experiment: pooled miR-30 sensor sort-seq; sequence = guide strand
# Settings: shRNA
# Also: reference of the scale not given here.
row,Sequence,sensor-assay potency score (higher = more potent)
1,TATCAGAGTTGAGTGTGTGCGG,-0.137
2,TATGCAGAGCAACAGAGGGGGC,-1.35
3,ATATGCAGAGCAACAGAGGGGG,-0.319
4,TTGTGACACTCGCAAGCCTGGA,-1.29
5,TTCTGAAGTGGTTGGGAGCTTT,-0.576
6,TAGCTGAAGAGGGTCTGGGGTG,-1.25
7,TCTGAGGGACCAGATGTCCGGG,-1.06
8,TTTGTGACACTCGCAAGCCTGG,-0.968
9,ACACATTTGTGACACTCGCAAG,-1.72
10,ATTTGTGACACTCGCAAGCCTG,-0.869
11,TCAGAGTTGAGTGTGTGCGGGG,-0.0492
12,TCAGTACTGGGTGAGATCCTGG,-0.163

# Molecular target: DMXL1
# Experiment: as above
# Settings: shRNA
row,Sequence,sensor-assay potency score (higher = more potent)
1,TACATTTCTAAATAGTATCTAC,-0.076
2,TTCGCTAATATATACAACTAAG,-0.796
3,TTCTACATTATACCAAACCTTC,-0.955
4,TTCATTTTCATTTAGACTCAGA,-0.406
5,TTATTTGAAAATTAGGATGGGA,0.431
6,TTTTTCTGAACTTCCATCTGGA,0.702
7,TTCTTGAACATCATGACTGGAA,-0.0948
8,TAACATTTCCATAAGACGCTGC,0.508
9,TTGTTTCTGAAAACACTGCTAT,0.009
